# Assay results as given in PubChem BioAssay (NCI).
# This is part of a sample that, as a whole, favours compounds with a hit. Of some 83,000 tested, about 20% had one in any assay.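 Single-dose data. Exposure time 48 hours. Values below 10 considered active.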 Active and inactive are the calls of the source.
# Test system: MDA-MB-468 breast
# Experiment: NCI-60 one-dose screen, 48 h (100 = growth as untreated, 0 = no growth, -100 = all killed)
# Details: 10 µM unless noted
row,SMILES,growth
1,COc1cc2oc(-c3cccc(C(=O)Nc4ccc(C)cc4)c3)cc(=O)c2c(OC)c1OC,54.5% (inactive)
2,COc1cc(OC)c(/C=C/c2ccc3ccccc3[n+]2C)c(OC)c1,-13.7% (active)
3,COc1cc(NC(=O)c2cc3ccccc3cc2O)c(OC)cc1Cl,-5.6% (active)
4,C/C(=C(/c1ccccc1)c1ccc(OCC(O)CN2CCOCC2)cc1)c1ccccc1 (stereo not given),85.1% (inactive)
5,COc1ccc(C(=O)/C=C/c2cn(Cc3ccc(Cl)cc3)c3ccccc23)cc1,-28.2% (active)
6,O=C(Nc1cccc(-n2cc(-c3ccncc3)c(-c3ccc(O)c(Cl)c3)n2)c1)c1cc(C(F)(F)F)cc(C(F)(F)F)c1,61.6% (inactive)
7,COc1cnc2c(c1)C(=O)c1c-2n(CCCNC2=NCCS2)c(=O)c2cc(F)ccc12,-17.6% (active)
8,S=C(N/N=C/c1ccccn1)Nc1ccccn1,-1.71% (active)
9,COc1cc2c(cc1OCCCOC1=C=C=C(c3ccc4c(c3)c3cc(-c5ccc(OCCCOc6cc7c(cc6OC)C(=O)N6CCC[C@H]6C=N7)cc5)ccc3n4S(=O)(=O)c3ccc(C)cc3)C=C1)N=C[C@@H]1CCCN1C2=O,-17% (active)
10,Cc1cc(OI)c(C(C)C)cc1-c1cc(C(C)C)c(OI)cc1C,108% (inactive)
11,CCN(CC)CCOc1ccc(/C(=C(\C)Cc2ccc(OC)cc2)c2ccc(OC(=O)NCc3ccccc3)cc2)cc1,43.3% (inactive)
12,C=C1C(=O)O[C@H]2[C@H]1CC/C(COC(=O)NCc1ccc(OC)c(OC)c1)=C\CC[C@@]1(C)O[C@@H]21,24.3% (inactive)
13,COc1ccc(/C=C/C(C)=N/OCC(=O)O)cc1,95.6% (inactive)
14,CCn1c(SCC(=O)Nc2cccc(C(=O)/C=C/c3ccc(C)cc3)c2)nc2ccccc2c1=O,58.7% (inactive)
15,CCC(C)[C@H]1O[C@]2(CC[C@@H]1C)C[C@@H]1C[C@@H](C/C=C(\C)[C@@H](OC3C[C@H](OC)C(O[C@H]4C[C@H](OC)[C@@H](O)[C@H](C)O4)[C@H](C)O3)[C@@H](C)/C=C/C=C3\CO[C@@H]4[C@H](O)C(C)=C[C@@H](C(=O)O1)[C@]34O)O2 (stereo not given in full),10.5% (inactive)
16,C[N+]1(CC2CO2)CCCCCC1 (stereo not given),103% (inactive)
17,COc1cc(-c2cc(/C=C/C(=O)c3ccc4c(c3)OCO4)[nH]n2)cc(OC)c1OC,-4.54% (active)
18,CCCCCC/C=C\CCCCCCCCCc1cc(O)cc(OC)c1O,-54.1% (active)
19,Cc1ccc(-c2cc(-c3cccc4ccccc34)n3c(n2)nc2ccccc23)cc1,70.4% (inactive)
20,COc1cc2c3c(n([C@H]4CCOC4)c(=O)c2cc1OC)-c1cc2c(cc1C3=O)OCO2,31.3% (inactive)

row,SMILES,growth
1,O=S(=O)(Nc1ccc(-c2nc(-c3cccc(OCCN4CCOCC4)c3)c(-c3ccnc(Br)c3)[nH]2)cc1)c1ccccc1,1.46% (active)
2,Clc1ccc2[nH]cc(-c3nn4cc(-c5ccncc5)nc4s3)c2c1,42.4% (inactive)
3,O=C1/C(=C/c2ccccc2O)CC/C1=C\c1ccccc1O,34.3% (inactive)
4,CCCCCCOC(=O)c1cc(-c2ccc(F)cc2)nc2ccccc12,105% (inactive)
5,O=S(=O)(c1ccccc1)n1ccc(-c2ccc3c(c2)CCO3)n1,42.4% (inactive)
6,COc1cc(C2CC(=O)Nc3c2c(C)nn3-c2nc3ccccc3[nH]2)c(OC)c2c1OCO2 (stereo not given),36.7% (inactive)
7,O=C(Nc1ccc(N=Cc2c(O)[nH]c3ccccc23)cc1)Nc1nccs1,-2.28% (active)
8,O=C(Nc1ccncc1)C(=O)c1cn(S(=O)(=O)c2ccc(Oc3ccccc3)cc2)c2ccccc12,55.4% (inactive)
9,CCOC(=O)c1nn(C2CCCCO2)c2ccc(NC(=O)CSc3nc4ccccc4c(=O)[nH]3)cc12 (stereo not given),95.7% (inactive)
10,COc1cc2cc(Oc3ccc(NC(=O)Nc4cc(C(F)(F)F)cc(C(F)(F)F)c4)cc3)c(C)nc2cc1OCCN1CCCCC1,-78.6% (active)
11,COc1ccc(C2C(c3nn[nH]n3)=C(N)Oc3c2ccc2ccccc32)cc1 (stereo not given),43.8% (inactive)
12,COc1ccc(-c2cc(=O)oc3c4c(ccc23)OCN(Cc2ccc(F)cc2)C4)cc1,16.1% (inactive)
13,COc1ccc(-c2nc(-c3nc4ccc(F)cc4[nH]3)cc3c2[nH]c2ccccc23)cc1,40% (inactive)
14,O=C(NCc1cccnc1)/C(=C\c1ccc(Br)cc1)S(=O)(=O)c1ccccc1,-58.9% (active)
15,Cc1nn(-c2nc3ccccc3[nH]2)c2c1C(c1ccc(OCC(N)=O)cc1)CC(=O)N2 (stereo not given),108% (inactive)
16,C[C@@H]1C(=O)[C@@H]2C[C@@H](O)[C@@H](O)C[C@]2(C)[C@H]2CC[C@@]3(C)C(=C12)CC[C@@H]3[C@@](C)(O)[C@H](O)CCC(C)(C)O,103% (inactive)
17,COc1ccc(OC)c(/C=C/c2nc(SC)n(-c3ccc(Cl)cc3)n2)c1,25.2% (inactive)
18,Cc1nn(-c2ccccc2)c(Oc2ccc(Cl)cc2)c1/C=N\N=c1/sc2ccccc2n1C,81.8% (inactive)
19,CC(C)(C)c1ccc(OP(=S)(N/N=C/c2ccccc2O)Oc2ccc(C(C)(C)C)cc2)cc1,35.4% (inactive)
20,CCc1cc(Cl)c(OC)c(C(=O)NCC2CCCN2CC)c1O (stereo not given),77.1% (inactive)
